The values below come from PubChem BioAssay (NCATS).

As usually defined, the viability is a read-out of living cells in per cent, often relative to untreated cells.

Assay [1] concerns the target Cellular tumor antigen p53 (Homo sapiens) (UniProt P04637). Put plainly: Primary qHTS for small molecule compounds that upregulate eGFP-tagged delta133p53alpha (in N-terminal) cells. (AID 2060322). Also: nearly all actives have a fitted effect of over 75% in size. Also: potency is read from the fitted curve at half-maximal effect.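 As to activation: series mostly up to about 56 µM; 0% = DMSO vehicle and 100% = reference activator.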 The following applies: NCI-H358 eGFP-delta133p53alpha fluorescence, 24 h; activation: active compounds read high. Summed up: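 NCI-H358 cells pre-induced 24 h with 10 ng/ml doxycycline to express N-terminal eGFP-delta133p53alpha, then dosed 24 h at 37C without doxycycline; fixed, Hoechst-stained, GFP intensity by laser scanning cytometry, normalized to DMSO (0%) and 57.5 uM 5-azacytidine (100%).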
A general note: Quantitative high-throughput screening tests each substance at several concentrations.

Assay [2] deals with Aldehyde dehydrogenase, mitochondrial (Homo sapiens) (UniProt P05091). Put plainly: qHTS for Inhibitors of the Aldehyde Dehydrogenase Family (ALDH2) Primary screen (AID 2061308).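 Also: plate controls were vehicle for no effect and reference inhibitor for full effect; nearly all actives have a fitted effect of over 55% in size.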
Assay [3] has as its target Retinaldehyde dehydrogenase 3 (Homo sapiens) (UniProt P47895). Put plainly: qHTS for Inhibitors of the Aldehyde Dehydrogenase Family (ALDH1A3) Primary screen (AID 2061315). Also: potency is read from the fitted curve at half-maximal effect.
A short description of assay [4]: BET inhibitor-based combinations targeting novel dependencies in MECOM-rearranged (r) AML: SET-2 cell line (AID 2202231). Also: nearly all actives have a fitted effect of over 35% in size. Also: potency is read from the fitted curve at half-maximal effect.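 As to viability: plate controls were DMSO treated cells for no effect and wells without cells for full effect.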 The note with it: SET-2 AML cells viability, CellTiter-Glo luminescence, 48 h; viability: active compounds read low, concentration not given here. The method in brief: (§1)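 Viability of cells (500 per well) is scored by luminescent CellTiter-Glo at 48 hr post-dosing. Eleven-point titrations are normalized to DMSO and empty controls and reduced to AUC values.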
In general terms: Cellular ATP, detected with luciferase, serves as a proxy for viable cell number.

Assay [5] in a line: BET inhibitor-based combinations targeting novel dependencies in MECOM-rearranged (r) AML: UCSD-AML1 cell line (AID 2202235). Also: nearly all actives have a fitted effect of over 40% in size. Also: potency is read from the fitted curve at half-maximal effect. The method in brief: (§2)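 Using pin-tool transfer, drugs were added in 11 doses to cells (500/well), incubated 48 hr, and assessed with CellTiter-Glo. Z-AUC is a mean-centring transformation applied separately to each screened line.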
The nature of assay [6]: BET inhibitor-based combinations targeting novel dependencies in MECOM-rearranged (r) AML: AML-191 cell line (AID 2202236; also: nearly all actives have a fitted effect of over 35% in size; also: potency is read from the fitted curve at half-maximal effect). Summed up: as §1
A short description of assay [7]: BET inhibitor-based combinations targeting novel dependencies in MECOM-rearranged (r) AML: AML-194 cell line (AID 2202237; also: nearly all actives have a fitted effect of over 40% in size; also: potency is read from the fitted curve at half-maximal effect). Summed up:
as §1

Assay [8] can be described thus: BET inhibitor-based combinations targeting novel dependencies in MECOM-rearranged (r) AML: OCI-AML3 cell line (AID 2202232). Also: nearly all actives have a fitted effect of over 35% in size. Also: potency is read from the fitted curve at half-maximal effect. The note with it: Potency: OCI-AML3 viability. Summed up: as §1
In assay [9] the target is Retinaldehyde dehydrogenase 3 (Homo sapiens) (UniProt P47895). Put plainly: qHTS for Inhibitors of the Aldehyde Dehydrogenase Family (ALDH1A3) Validation screen (AID 2061312). Also: nearly all actives have a fitted effect of over 45% in size. Also: potency is read from the fitted curve at half-maximal effect.
Assay [10] in a line: BET inhibitor-based combinations targeting novel dependencies in MECOM-rearranged (r) AML: MV-4-11 cell line (AID 2202233). Also: nearly all actives have a fitted effect of over 45% in size. Also: potency is read from the fitted curve at half-maximal effect. The method in brief: as §2
Assay [11] is described as follows: BET inhibitor-based combinations targeting novel dependencies in MECOM-rearranged (r) AML: HNT-34 cell line (AID 2202234).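 Also: plate controls were vehicle wells for no effect and cell-free wells for full effect; nearly all actives have a fitted effect of over 35% in size.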 Summed up:
as §2

Assay [12] concerns the target Retinaldehyde dehydrogenase 3 (Homo sapiens) (UniProt P47895). Put plainly: qHTS for Inhibitors of the Aldehyde Dehydrogenase Family (ALDH1A3) Confirmatory screens (AID 2061311). Also: nearly all actives have a fitted effect of over 60% in size. Also: potency is read from the fitted curve at half-maximal effect.
In assay [13] the target is Aldehyde dehydrogenase 1A1 (Homo sapiens) (UniProt P00352). The assay is described as follows: qHTS for Inhibitors of the Aldehyde Dehydrogenase Family (ALDH1A1) Confirmatory screens (AID 2061316). Also: nearly all actives have a fitted effect of over 65% in size. Also: potency is read from the fitted curve at half-maximal effect.

Values joined by “and” are separate entries in the source; they are usually repeats but may differ in a detail not shown here. Identical values can stand only once. Results filed as inconclusive are left out. Active and inactive are the calls of the source. Calls follow the shape of the dose curve; as a rule, active = well fitted curve in the direction sought with a large enough effect; inconclusive = small, poorly fitted or top-dose-only effect, or another doubt; inactive = no such curve, though single readings can be large; an effect the other way counts as inactive or inconclusive.

Chain of Cellular tumor antigen p53 (Homo sapiens) (P04637 whole entry, looked up): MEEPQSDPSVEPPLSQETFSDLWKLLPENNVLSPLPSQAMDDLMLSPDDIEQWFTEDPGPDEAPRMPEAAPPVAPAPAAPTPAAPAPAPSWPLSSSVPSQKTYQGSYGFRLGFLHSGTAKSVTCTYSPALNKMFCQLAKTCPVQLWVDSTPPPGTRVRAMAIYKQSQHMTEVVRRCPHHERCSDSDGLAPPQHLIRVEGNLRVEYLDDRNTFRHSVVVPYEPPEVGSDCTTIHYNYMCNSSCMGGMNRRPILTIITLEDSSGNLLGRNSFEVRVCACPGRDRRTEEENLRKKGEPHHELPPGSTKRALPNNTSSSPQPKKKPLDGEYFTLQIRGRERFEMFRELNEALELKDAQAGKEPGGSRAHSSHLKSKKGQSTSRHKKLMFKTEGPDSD

In the case of `COC(=O)C12C(=O)C(C)(O)C(=O)C1(C)C(C)=CC1C34CCC(OC3=O)C(C)(CO)C4CCC12C` (stereo unspecified), the activation in assay [1] was -16.8% (inactive). Moreover, the Potency result in assay [2] and in assay [3] was “inactive” in each case.

As for `COc1cc(C)[nH]c(=O)c1CNC(=O)c1c(C)n([C@H](C)C2CCOCC2)c2ccccc12`, the activation in assay [1] is -8.11% (inactive). Also, the Potency result in [2], in assay [3], in assay [5], in [6] and in assay [7] was “inactive” in each case. In addition, in [4], the viability is 113% (inactive).

Take `C/C=C(/C)C(=O)O[C@H]1C(C)=C2[C@H]([C@@H]1OC(=O)CCCCCCC)[C@@](C)(OC(C)=O)C[C@H](OC(=O)CCC)[C@@]1(O)[C@H]2OC(=O)[C@@]1(C)O`: the Potency is 33.8 µM (active) in assay [1], 263 nM (active) in assay [4], 417 nM (active) in assay [6] and 2.09 µM (active) in [7]. In addition, the Potency result in assay [2] and in assay [3] was “inactive” each time.

For the compound `C[C@H](Nc1ncnc2nc[nH]c12)c1nc2ccc(F)cc2c(=O)n1-c1ccccc1`, in assay [1], the activation was 11.6% (inactive). In addition, the Potency entry in [2] and in assay [3] was “inactive” in each case. Also, the Potency in assay [6] was 5250 nM (active).

With `COc1c(C(C)C)cc2c(c1O)[C@@]1(C(=O)O)CCCC(C)(C)C1CC2` (stereo partly specified), in assay [1], the activation was -13% (inactive). For the same compound, the Potency entry in assay [2] and in assay [3] was “inactive” throughout.

With `C=C1[C@@]23C(=O)O[C@H](C)[C@]24O[C@@]2(C(=C)[C@]5(C=CC(=O)OC5(C)C)CC[C@]32C)[C@H](O)[C@@]1(C)OC4=O`, in [1], the activation is 13% (inactive). Further, the Potency result in [3] is “inactive”.

Regarding `CC(C)[C@]12O[C@H]1[C@@H]1O[C@]13[C@]1(O[C@H]1C[C@H]1C4=C(CC[C@@]13C)C(=O)OC4)[C@@H]2O`, the Potency in assay [1] was 0.269 µM (active); in assay [4], 59 nM (active); in assay [8], 0.0295 µM (active); in assay [5] it was 41.7 nM (active); in assay [6], 37.2 nM (active); in assay [7], 0.0468 µM (active). The Potency entry in assay [2] and in [3] was “inactive” throughout.

As to `FC(F)(F)c1ccc(N2CCNCC2)nc1Cl`, the activation in [1] is -26.3% (inactive). The Potency result in assay [9] and in assay [3] was “inactive” throughout.

For `COc1cc(C(=O)O[C@H]2[C@@H]3C=CO[C@@H](O[C@@H]4O[C@H](CO)[C@@H](O)[C@H](O)[C@H]4O)[C@@H]3[C@@]3(CO)O[C@@H]23)ccc1O`, the activation in assay [1] is -3.82% (inactive). Further, the Potency entry in assay [2] and in assay [3] was “inactive” in each case.

Consider `COc1ccc2c3c4n(c2c1)[C@@H](C=C(C)C)OOC(C)(C)C[C@@H]4N1C(=O)[C@@H]2CCCN2C(=O)[C@]1(O)[C@H]3OCC=C(C)C`, for which the activation in assay [1] was 15.3% (inactive). In addition, the Potency result in assay [2] and in assay [3] was “inactive” throughout.

With `C/C1=C/[C@@H](C)C/C=C/[C@H]2[C@@H]3O[C@]3(C)[C@@H](C)[C@H]3[C@H](Cc4c[nH]c5ccccc45)NC(=O)[C@]32C(=O)/C=C\C(=O)[C@@H]1O`, the Potency in [1] was 11.7 µM (active). Further, the Potency result in assay [2] and in assay [3] was “inactive” each time.

On to `NC(=O)[C@@H](CC1CC1)[C@@H](CCC(F)(F)F)C(=O)N[C@H]1N=C(c2ccccc2)c2cccc(F)c2NC1=O`, for which, in assay [1], the activation was -1.79% (inactive). In addition, the Potency result in assay [2], in assay [3], in assay [8], in [10], in assay [11] and in assay [5] was “inactive” throughout. Also, in [7], the Potency result was “inactive”. Moreover, the viability in assay [4] was 117% (inactive).

As for `CN(C)[C@@H]1C(=O)C(C(N)=O)=C(O)[C@@]2(O)C(=O)C3=C(O)c4c(O)ccc(Cl)c4[C@@](C)(O)C3C[C@@H]12` (stereo partly specified), the Potency in assay [1] was 23.9 µM (active). Besides, the Potency result in [12], in assay [3] and in assay [13] was “inactive” each time.

For the compound `CNc1ccc2oc(C[C@H]3O[C@@]4(CC[C@H]3C)O[C@H](C(C)C(=O)c3ccc[nH]3)[C@H](C)C[C@H]4C)nc2c1C(=O)O` (stereo partly specified), the Potency in assay [1] was 19 µM (active); in assay [9], 14.1 µM (active); in assay [3], 11.2 µM (active).

For the compound `O=C(Oc1ccc([N+](=O)[O-])cc1)N1CCC(C(O)(c2ccc3c(c2)OCO3)c2ccc3c(c2)OCO3)CC1`, the activation in [1] is 9.18% (inactive) and -1.67% (inactive). Also, the Potency entry in assay [2], in [3], in assay [10], in assay [5], in [6] and in [7] was “inactive” each time. In addition, the viability in assay [4] is 104% (inactive).

As to `C=C1C(=O)OC2/C=C(\COO)CC/C=C(\COC(C)=O)CC(OC(=O)C(C)CC)C12` (stereo unspecified), the Potency in assay [1] was 9.28 µM (active). Further, the Potency entry in assay [2] and in assay [3] was “inactive” throughout.

`Cc1ccc(Cn2nc(C(=O)N[C@@H]3C(C)(C)[C@@H]4CC[C@@]3(C)C4)cc2-c2ccc(Cl)c(C)c2)cc1`: the activation in [1] was -9.82% (inactive). Further, the Potency result in assay [2] and in [3] was “inactive” each time.

Regarding `COc1ccc2c(c[n+](C)c3c4cc5c(cc4ccc23)OCO5)c1OC`, the Potency was 43.2 µM (active) in [1]; 7.12 µM (active) in [12]; 6.34 µM (active) in assay [13]; 5.9 µM (active) in assay [8]; 5.25 µM (active) in [10].

As for `Cc1ccccc1-n1c(Cn2cnc3c(N)ncnc32)nc2cccc(C)c2c1=O`, the activation in [1] was 46.4% (inactive) and -16.1% (inactive). In addition, the Potency result in [2], in assay [3], in assay [11], in [5], in assay [6] and in assay [7] was “inactive” in each case. For the same compound, in [4], the viability is 110% (inactive). Moreover, the Potency in assay [8] was 2.95 µM (active).

Turning to `CC1(N2CCC(n3c([C@@H]4CCCNC4)nc4ccccc43)CC2)CCCCCCC1`, the activation in assay [1] was 44.9% (inactive) and 4.3% (inactive). For the same compound, the Potency entry in [2] and in assay [3] was “inactive” in each case. Besides, the Potency is 16.6 µM (active) in [10], 20900 nM (active) in assay [6] and 26.3 µM (active) in [7].

On to `O=C1N[C@@H](Cc2ccccc2)CN2CCCC[C@@H]12`, for which the activation in assay [1] is -9.16% (inactive). Besides, the Potency result in [2] and in assay [3] was “inactive” throughout.

For the compound `CCCCn1cc(C(=O)c2cccc3ccccc23)c2ccccc21`, the activation in assay [1] was 0.955% (inactive). In addition, the Potency result in [2] and in [3] was “inactive” throughout.

Turning to `CNC(=O)c1ccc(N2C(=S)N(c3ccc(C#N)c(C(F)(F)F)c3)C(=O)C23CCC3)cc1F`, the activation in assay [1] is 38.4% (inactive) and -8.11% (inactive). Besides, the Potency entry in assay [2] and in assay [3] was “inactive” each time. Also, the viability in assay [4] was 101% (inactive).

Take `CN1CN(c2ccccc2)C2(CCN(CCCC(=O)c3ccc(F)cc3)CC2)C1=O`: the Potency in assay [13] was 22.5 µM (active).
